PubChem BioAssay (NCATS)
The source made the active and inactive calls. Calls follow the shape of the dose curve; as a rule, active = well fitted activation curve with a large enough effect; inconclusive = small, poorly fitted or top-dose-only effect; inactive = flat fitted curve, though single readings scatter.

Test: Cellular Toxicity (caspase-3) SHSY5Y (AID 657)
Conditions: SH-SY5Y caspase-3 activation, DMSO zero, 10 µM staurosporine = 100%; series mostly up to 91.7 µM
Source text: NIH Chemical Genomics Center [NCGC]
NIH Molecular Libraries Screening Centers Network [MLSCN]
National Institutes of Environmental Health Sciences [NIEHS]
National Toxicology Program [NTP]
We have developed a 1536-well cell-based assay for quantitative high throughput screening (qHTS) against a number of cell lines to determine in vitro caspase 3/7 activity of small molecules. This particular assay uses the SH-SY5Y cell line which is derived from human neuroblastoma.
NCGC Assay Protocol Summary:
The Caspase-Glo 3/7 assay (Promega) is a homogeneous method to measure caspase-3 and caspase-7 activities in cultured cells. The quantitation of caspase 3/7 activity is based on the cleavage of a peptide-aminoluciferin substrate. After caspase cleaves the substrate the free aminoluciferin is liberated and serves as the substrate of luciferase, which generates the light. The luminescent signal is proportional to the amount of caspase 3/7 activity present.
Using the Caspase-Glo 3/7 assay, the amount of caspase 3/7 activity was measured in the SH-SY5Y cell line with complete culture medium following compound treatment for 16 hours. The assay was performed in opaque white 1536-well plates. In the screen, staurosporine and doxorubicin were used as positive controls. Library compounds were measured for their ability to cause the activation of caspase 3/7 in the cell line, as reflected by an increase in luminescence signal, in a concentration-dependent manner. Data were normalized to the controls for basal activity (DMSO only) and 100% stimulation (10 uM staurosporine). AC50 values were determined from concentration-response data modeled with the standard Hill equation.
qHTS protocol for caspase 3/7 assay in SH-SY5Y cells
[Step] [Parameter] [Value] [Description]
1. Reagent; 5 uL; 1500 SH-SY5Y cells/well
2. Time; 5 hr; 37 °C incubation
4. Controls; 23 nL; doxorubicin 7 pM to 100 uM & staurosporine 1.4 pM to 20 uM
5. Time; 16 hr; 37 °C incubation
6. Reagent; 5 uL; Caspase-Glo 3/7 reagent
7. Time; 1 hr; Room Temperature
8. Detection; Luminescence; Viewlux plate reader
Keywords: caspase 3/7, apoptosis, SH-SY5Y cell line, luminescence, NTPHTS, NTPHTS_NCGC, NIEHS, EPA, DSSTox, MLSMR, MLSCN, NIH Roadmap, qHTS, NCGC

SMILES	outcome
CC(C)(c1ccc(OCC2CO2)cc1)c1ccc(OCC2CO2)cc1 (stereo not drawn)	inactive
Oc1c(Cl)c(Cl)c(Cl)c(Cl)c1Cl	inactive
CCOc1cc(C=O)ccc1O	inactive
Oc1ccccc1Cl	inactive
O=Cc1ccccc1	inactive
CC(=O)/C=C/c1ccccc1	inactive
Cc1ccccc1O	inactive
COC(=O)c1ccccc1C(=O)OC	inactive
CCOC(=O)c1ccccc1N	inactive
COC1=CC(=O)OC(CCc2ccc3c(c2)OCO3)C1 (stereo not drawn)	inactive
c1ccc2c(c1)-c1cccc3cccc-2c13	inactive
c1ccc(Nc2ccc3ccccc3c2)cc1	inactive
CC(C)COC(=O)c1ccccc1C(=O)OCC(C)C	inactive
